Data as given in PubChem BioAssay (NCATS).
Where “and” joins values, the source holds several entries; their conditions need not be identical. Identical values can stand only once. Records with an inconclusive call do not appear. Entries that show only a call come without a potency. Calls of active or inactive are those of the source. Calls come from the whole dose curve; as a rule, active = well fitted curve in the direction sought with a large enough effect; inconclusive = small, poorly fitted or top-dose-only effect, or another doubt; inactive = no such curve, though single readings can be large; an effect the other way counts as inactive or inconclusive. Non-standard residues stand in square brackets, D forms with d. Residues, ends and D or L forms follow the SMILES beside them. *: point of attachment. Sta = CC(C)C[C@H](N)[C@@H](O)CC(=O)O; Isovaleryl = CC(C)CC(=O)*

Columns and labels:
[1] = qHTS Screen of the MIPE 4.0 Collection Against Ewings Sarcoma (TC32) (AID 1259256); details: TC32 Ewing sarcoma viability, CellTiter-Glo, 48 h; series mostly up to 45.8 µM; note: nearly all actives have a fitted effect of over 45% in size; note: potency is the fitted concentration of half-maximal effect
Summary of the method: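 Log-phase cells in RPMI with 5% FBS attached for 4 h, then received compounds as a titration for 48 h at 37C, 5% CO2. Viability was read by CellTiter-Glo luminescence and normalized to DMSO and no-cell wells.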

[2] = qHTS assay to identify small molecule inhibitors of chordoma cells - UCH-1 (AID 1259355); details: UCH-1 chordoma viability, CellTiter-Glo, 48 h, combination, with auranofin plus four topoisomerase inhibitors; series mostly up to 46.1 µM; note: nearly all actives have a fitted effect of over 55% in size
Summary of the method: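 Screening used approved and investigational drugs in 15-point titration against 800 seeded cells per well. A fixed combination of auranofin with camptothecin, doxorubicin, rubitecan and topotecan followed compound addition, and growth was scored by CellTiter-Glo after 48hr.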

[3] = qHTS assay to identify small molecule inhibitors of chordoma cells - UCH-2 (AID 1259356); details: UCH-2 chordoma viability, CellTiter-Glo ATP luminescence, 48 h; series mostly up to 46.1 µM
[4] = P-glycoprotein substrates identified in KB-8-5-11 adenocarcinoma cell line, qHTS therapeutic library screen (AID 1346987); details: KB-8-5-11 (P-gp overexpressing) viability, CellTiter-Glo, 72 h; series mostly up to 44.5 µM; note: nearly all actives have a fitted effect of over 65% in size; note: potency is the fitted concentration of half-maximal effect
Summary of the method: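 Compounds are pinned in dose-response onto KB-8-5-11 cells (500 cells/well, colchicine-free medium) and left 72 h at 37 degree C. CellTiter-Glo luminescence then yields AC50 values.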

[5] = Identifying Small Molecule Inhibitors of Pancreatic Cancer Stem Cells (SN12C, Adherent) (AID 1259358); details: viability/growth inhibition; series mostly up to 46.1 µM;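 note: cell survival measured after 48 h of compound exposure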; note: potency is the fitted concentration of half-maximal effect
Summary of the method: (§1)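 Spheroids grown 14 days in stem cell media on hydrogel-coated nonadherent plates; 2D lines seeded directly. Compounds added after 4 h attachment, 48 h at 37C, 5% CO2; CellTiter-Glo luminescence normalized to DMSO (no inhibition) and no-cell wells (full inhibition).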

[6] = Identifying Small Molecule Inhibitors of Pancreatic Cancer Stem Cells (A278, Adherent) (AID 1259361); details: series mostly up to 46.1 µM; note: nearly all actives have a fitted effect of over 35% in size
Summary of the method: as §1

[7] = Identifying Small Molecule Inhibitors of Pancreatic Cancer Stem Cells (Panc1, Adherent) (AID 1259362); details: Potency: viability; series mostly up to 46.1 µM; note: potency is the fitted concentration of half-maximal effect
Summary of the method: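 Cytotoxicity read by CellTiter-Glo luminescence after 48 h compound exposure at 37C; percent activity scaled between DMSO-treated cells and cell-free wells. Spheroid formats used cells pre-formed 14 days in stem cell media on hydrogel.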

Structure (SMILES) | Potency [1] | Potency [2] | Potency [3] | Potency [4] | Potency [5] | IC50 (viability decrease) [6] | Potency [7]
Cc1c(OCC(F)(F)F)ccnc1CS(=O)c1nc2ccccc2[nH]1 (stereo not drawn) | inactive | inactive | inactive | inactive |  |  | 
CC(S)C(=O)NCC(=O)O (stereo not drawn) | inactive | inactive | inactive | inactive |  |  | 
CC(C)Oc1ccc2c(=O)c(-c3ccccc3)coc2c1 | inactive | inactive | inactive |  |  |  | 
CC(C)CC(=O)N[C@H](C(=O)N[C@H](C(=O)N[C@@H](CC(C)C)[C@@H](O)CC(=O)N[C@@H](C)C(=O)N[C@@H](CC(C)C)[C@@H](O)CC(=O)O)C(C)C)C(C)C (Isovaleryl-VV[Sta]A[Sta]-OH) | inactive | inactive | inactive | inactive |  |  | 
NNc1nncc2ccccc12 | inactive | inactive | inactive |  |  |  | 
Cc1cc2cc3c(C)cc(=O)oc3c(C)c2o1 | 16.6 µM (active) | inactive | inactive | inactive |  |  | 
COc1c2occc2cc2ccc(=O)oc12 | 3.32 µM (active) | inactive | inactive |  |  |  | 
C[C@]12CCC(=O)C=C1CC[C@@H]1[C@H]2[C@@H](O)C[C@@]2(C)[C@H]1CC[C@]2(O)C(=O)CO | inactive | inactive | inactive | inactive |  |  | 
CCN(CCO)CCCC(C)Nc1ccnc2cc(Cl)ccc12 (stereo not drawn) | 23.5 µM (active) | inactive | inactive | inactive | inactive | inactive | 
Nc1nc(Cl)nc2c1ncn2[C@H]1C[C@H](O)[C@@H](CO)O1 | 0.296 µM (active) | inactive | inactive | inactive |  | 0.0959 µM (active) | 
COc1c(O)cc2c(c1O)[C@@H]1O[C@H](CO)[C@@H](O)[C@H](O)[C@H]1OC2=O | inactive | inactive | inactive | inactive |  |  | 
Cc1cccc(CN2CCN(C(c3ccccc3)c3ccc(Cl)cc3)CC2)c1 (stereo not drawn) | 13.2 µM (active) | inactive | inactive |  |  |  | 
O=C(O)c1cc(=O)c2c(OCC(O)COc3cccc4oc(C(=O)O)cc(=O)c34)cccc2o1 | inactive | inactive | inactive |  |  |  | 
Cc1cc(Cl)ccc1OCCCC(=O)NO | 11.8 µM (active) |  |  |  |  |  | 
CCCCC(CC)COC(=O)C(C#N)=C(c1ccccc1)c1ccccc1 (stereo not drawn) | inactive | inactive | inactive |  |  |  | 
NS(=O)(=O)c1cc(C(=O)O)c(NCc2ccco2)cc1Cl | inactive | inactive | inactive | inactive |  |  | 
CC(C)[C@H](N)C(=O)OCCOCn1cnc2c(=O)[nH]c(N)nc21 | inactive | inactive | inactive | inactive |  |  | 
Nc1ccc(S(N)(=O)=O)cc1 | inactive | inactive | inactive | inactive |  |  | 

Structure (SMILES) | Potency [1] | Potency [2] | Potency [3] | Potency [4] | Potency [5] | IC50 (viability decrease) [6] | Potency [7]
Nc1nc(N)c(N=O)c(OCC2CCCCC2)n1 | 9.35 µM (active) |  |  |  |  |  | 
COc1ccc(C2(C#N)CCC(C(=O)O)CC2)cc1OC1CCCC1 (stereo not drawn) | inactive | inactive | inactive | inactive |  |  | 
CCOC(=O)C1=C[C@@H](OC(CC)CC)[C@H](NC(C)=O)[C@@H](N)C1 | inactive | inactive | inactive | inactive |  |  | 
Nc1cc(C(Cl)=C(Cl)Cl)c(S(N)(=O)=O)cc1S(N)(=O)=O | inactive | inactive | inactive | inactive |  |  | 
Oc1ccc(OCc2ccccc2)cc1 | 4.18 µM (active) | inactive | inactive | inactive |  |  | 
CCC(C)(Oc1ccc(C2(c3ccc(OC(C)(CC)C(=O)O)cc3)CCCCC2)cc1)C(=O)O (stereo not drawn) | inactive | inactive | inactive | inactive |  |  | 
Cc1cc(=O)oc2cc(O)ccc12 | inactive | inactive | inactive | inactive |  |  | 
CC(C)c1ccc2oc3nc(N)c(C(=O)O)cc3c(=O)c2c1 | inactive | inactive | inactive | inactive |  |  | 
COC1=C(OC)C(=O)C(CCCCCCCCCCO)=C(C)C1=O | 26.4 µM (active) | inactive | inactive | inactive |  |  | 
C[C@H](Cn1cnc2c(N)ncnc21)OCP(=O)(O)O | inactive | inactive | inactive | inactive |  |  | 
C[Se]CCC(N)C(=O)O (stereo not drawn) | inactive | inactive | inactive | inactive |  |  | 
N=C(N)c1ccc2cc(OC(=O)c3ccc(N=C(N)N)cc3)ccc2c1 | inactive | inactive | inactive | inactive |  |  | 
O=C(O)c1cn(-c2ccc(F)cc2)c2cc(N3CCNCC3)c(F)cc2c1=O | inactive | inactive | inactive | inactive |  |  | 
CC(C)[N+]1(C)[C@@H]2CC[C@H]1CC(OC(=O)C(CO)c1ccccc1)C2 (stereo partly drawn) | inactive | inactive | inactive | inactive |  |  | 
O=c1oc2cc(O)ccc2s1 | 20.9 µM (active) | inactive | inactive | inactive |  |  | 
CN(C)C(=O)COC(=O)Cc1ccc(OC(=O)c2ccc(N=C(N)N)cc2)cc1 | 0.0469 µM (active) | inactive | inactive | inactive |  |  | 
S=c1nc[nH]c2nc[nH]c12 | 3.32 µM (active) |  | inactive | 2.59 µM (active) and 2.64 µM (active) | 38.2 µM (active) | 1.71 µM (active) | 5.4 µM (active)
